55 molecules from PubChem BioAssay AID2147 (National Center for Advancing Translational Sciences (NCATS), 2009) can be followed below.

In all, about 230,000 compounds went through this assay and about 3,600 (1.6%) were called active. Not shown: some 15% with an inconclusive outcome. Calls come from the whole dose curve; as a rule, active = well fitted inhibition curve with a large enough effect (not every such curve was filed as active); inconclusive = small, poorly fitted or top-dose-only effect, or another doubt; inactive = no such curve, though single readings can be large or run the other way. Only a selection was taken, and actives are over-represented in it overall.
Note: nearly all actives have a fitted effect of over 50% in size.
Potency is the fitted concentration of half-maximal effect.
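Throughout, for activity change, negative = inhibition: 0% = wells with enzyme and -100% = buffer wells without enzyme.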

The target of the assay is Lysine-specific demethylase 4E (Homo sapiens) (UniProt B2RXH2). The assay can be described thus: qHTS Assay for Inhibitors of Human Jumonji Domain Containing 2E (JMJD2E). As to conditions: JMJD2E catalytic domain, FDH-coupled NADH fluorescence (FDH is formaldehyde dehydrogenase); series mostly up to 57.1 µM; activity change, negative = inhibition: at the top concentration. The text has this: Assay Provider: Structural Genomics Consortium [SGC] Screening Center PI: Austin, C.P. Screening Center: NIH Chemical Genomics Center [NCGC] The fine interplay among methylation states of several lysine residues on the tails of histone proteins is a major determinant of the transcriptional state of the associated DNA coding regions and is commonly referred to as the histone code. Histone lysine demethylases catalyze the removal of methyl groups from methylated lysine sidechains on histones H3 and H4, thus antagonizing the reactions catalyzed by histone lysine methyltransferases. […] In search for novel inhibitors of JMJD2E demethylase, a member of the largest set of histone demethylases belonging to the Fe(II) and 2-oxoglutarate oxygenase (2OG) superfamily, we performed a quantitative high-throughput screen (Inglese 2006) by using an assay which utilizes a trimethylated peptide substrate corresponding to a fragment of histone H3 (sequence ARKme3STGGK) with detection of the formaldehyde co-product in real time by a formaldehyde dehydrogenase (FDH) coupled reaction. FDH catalyzes oxidation of formaldehyde to formic acid with the concomitant reduction of the non-fluorescent beta-nicotinamide adenine dinucleotide hydrate (NAD+) cofactor to the fluorescent NADH co-product. References: Inglese, J., Auld, D., Jadhav, A., Johnson, R., Simeonov, A., Yasgar, A., Zheng, W. and Austin, C. Proc Natl Acad Sci USA 2006, 103, 11473-11478. N. R. Rose, S. S. Ng, J. Mecinovic, B. M. Lienard, S. H. Bello, Z. Sun, M. A. McDonough, U. Oppermann and C. J. Schofield, J Med Chem, 2008, 51, 7053-7056. Sakurai, M., Rose, N., Schultz, L., Quinn, A., Jadhav, A., Ng, S., Oppermann, U., Schofield, C.J. and Simeonov, A. Mol BioSystems 2009, in press. S. Michael, D. Auld, C. Klumpp, A. Jadhav, W. Zheng, N. Thorne, C. Austin, J. Inglese and A. Simeonov, Assay Drug Dev Technol, 2008, 6, 637-657.
Chain of Lysine-specific demethylase 4E (Homo sapiens) (B2RXH2 1-337 limits assumed): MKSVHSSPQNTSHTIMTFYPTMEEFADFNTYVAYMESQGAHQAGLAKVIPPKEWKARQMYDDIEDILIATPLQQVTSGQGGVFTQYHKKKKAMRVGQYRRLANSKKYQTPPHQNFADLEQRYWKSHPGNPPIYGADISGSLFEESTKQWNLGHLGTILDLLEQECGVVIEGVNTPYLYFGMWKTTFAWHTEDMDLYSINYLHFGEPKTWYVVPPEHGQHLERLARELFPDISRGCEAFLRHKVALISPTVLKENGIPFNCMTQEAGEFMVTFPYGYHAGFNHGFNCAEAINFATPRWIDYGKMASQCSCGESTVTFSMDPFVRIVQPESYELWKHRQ
Reagents and Controls: Ferrous ammonium sulfate, (+)-sodium L-ascorbate, beta-nicotinamide adenine dinucleotide hydrate (NAD+), Tween-20, formaldehyde dehydrogenase from P. putida (FDH), and disodium 2-oxoglutarate were from Sigma (St. Louis, MO). Black solid-bottom 384-well or 1,536-well assay plates were from Greiner Bio-One (Monroe, NC). Enzyme was supplied by Prof. Udo Oppermann, SGC-Oxford. The catalytic domain of human JMJD2E (residues 1-337) was produced as an N-terminally His6-tagged protein in E. coli, and purified by Ni-affinity chromatography and size-exclusion chromatography, and stored in HEPES 50 mM/ NaCl 500 mM pH 7.5, as reported in Rose 2008. The trimethylated histone peptide substrate ARK(me3)STGGK was synthesized and HPLC-purified by the Tufts University Core Facility (Boston, MA). Substrate solution (Sakurai 2009) contained 50 uM ARK(me3)STGGK, 0.00025 U/uL FDH, 50 uM 2-oxoglutarate, 250 uM NAD+, 1 mM ascorbate, and 10 uM ferrous ammonium sulfate. Controls and plate map: Buffer (150 mM HEPES pH 7.5 containing 0.01% Tween-20) in columns 3 and 4 as negative control (no enzyme) and 100 nM JMJD2E final concentration in columns 1,2, and 5-48. Assay Steps: Enzyme and buffer solutions (3 uL) were dispensed into a 1,536-well Greiner black solid-bottom assay plate. The library compounds (23 nL) were transferred using a Kalypsys pintool equipped with 1,536-pin array. The plate was incubated at room temperature (15 min), and then a 1 uL aliquot of substrate solution was added to initiate the reaction. The plate was transferred to ViewLux imager where an initial reading using standard UV optics (Ex 340 nm, Em 450 nm) was obtained. The plate was then removed from the reader, incubated for 30 minutes at room temperature, and returned to the reader for a second fluorescence reading. A fully automated robotic screening system (Kalypsys Inc, San diego, CA) was used to perform the above steps as described previously (Michael 2008). […]
(In qHTS, concentration-response curves come from the screen itself.)
For the molecule `CCCc1nc2ccccc2c(=O)n1/N=C/c1ccc(O)c(O)c1`, the Potency was 12.6 µM (active).

Turning to `O=C(/C=C/c1ccc(Cl)c([N+](=O)[O-])c1)c1cccnc1`, the “activity change, negative = inhibition” value is 4.53% (inactive).

Take `CC(C)CCNC(=O)C1CCC(CNc2c(N3CCC(C)CC3)c(=O)c2=O)CC1` (stereo not given): the “activity change, negative = inhibition” value was 1.04% (inactive).

Take `Cn1c(CSCC(=O)Nc2ccccc2)nnc1SCc1ccccc1`: the “activity change, negative = inhibition” value was -1.73% (inactive).

For the molecule `OCC1(Cc2ccccc2C(F)(F)F)CCN(Cc2ccncc2)CC1`, the “activity change, negative = inhibition” value is -22.4% (inactive).

As to `COc1ccc(N(C(=O)c2cccnc2)S(=O)(=O)c2ccc3c(c2)n(C)c(=O)n3C)cc1`, the “activity change, negative = inhibition” value is -1.75% (inactive).

As to `CCN(CC)CCCN=C(N)N`, the “activity change, negative = inhibition” value was 6.35% (inactive).

In the case of `Cc1oc(C(N)=O)cc1COc1ccc(C(N)=O)cc1`, the “activity change, negative = inhibition” value is -2.19% (inactive).

As to `NC(=O)C1=C[C@H](c2csc3ccccc23)C[C@H](OCc2ccc(CO)cc2)O1`, the “activity change, negative = inhibition” value was -6.28% (inactive).

With `O=C(N/N=C\c1cc(Br)c(Br)o1)C1COc2ccccc2O1` (stereo not given), the “activity change, negative = inhibition” value is -26.6% (inactive).

Regarding `O=C(CCS(=O)(=O)c1ccccc1Cl)Nc1ccc(S(=O)(=O)Nc2ncccn2)cc1`, the “activity change, negative = inhibition” value is -0.745% (inactive).

Turning to `Cc1ccc(CN2CCN(Cc3cn(C)nc3-c3ccccc3)CC2CCO)o1` (stereo not given), the “activity change, negative = inhibition” value was -0.595% (inactive).

Consider `Cc1c(CCO)sc[n+]1CC(=O)OC12CC3CC(CC(C3)C1)C2`, for which the “activity change, negative = inhibition” value is 2.74% (inactive).

`O=c1oc2c(CN3CCCCC3)c(O)ccc2c2c1CCCCC2`: the Potency was 3.16 µM (active).

With `COc1ccc(Cc2nnc(N/N=C/c3ccccc3O)[nH]c2=O)cc1OC`, the Potency was 6.31 µM (active).

On to `CCOC(=O)C1=C(c2ccccc2)NC(=S)NC1c1ccc(Cl)cc1` (stereo not given), for which the “activity change, negative = inhibition” value is -5.72% (inactive).

As for `CCOC(=O)N1CCN(c2c(NCCN3CCN(c4ccccc4F)CC3)c(=O)c2=O)CC1`, the “activity change, negative = inhibition” value was 2.57% (inactive).

On to `O=C(NC1CC1)C1=C[C@H](c2c[nH]c3ccccc23)C[C@H](OCc2ccc(CO)cc2)O1`, for which the “activity change, negative = inhibition” value is 1.29% (inactive).

In the case of `CCOC(=O)COc1cc(O)c2c(=O)cc(-c3ccccc3)oc2c1`, the “activity change, negative = inhibition” value is -17.6% (inactive).

`CCOC(=O)N1CCN(C(c2cccnc2)c2ccc3cccnc3c2O)CC1` (stereo not given): the Potency is 14.1 µM (active).

Consider `CC(C)(C)C(=O)/C(C#N)=C/c1ccc(O)cc1`, for which the “activity change, negative = inhibition” value is -3.99% (inactive).

Take `O=[N+]([O-])c1ccc(C=Nc2ccc(Cl)cc2Cl)s1`: the Potency was 22.4 µM (active).

In the case of `O=c1cnnc(Nc2ccccc2)[nH]1`, the “activity change, negative = inhibition” value is 3.57% (inactive).

Turning to `Cc1coc(C)c1C(=O)CC1(O)C(=O)N(C)c2ccc(Cl)cc21` (stereo not given), the “activity change, negative = inhibition” value is -3.58% (inactive).

With `CCOc1cccc(/C=N/N2C(=O)CSC2=S)c1O`, the Potency was 31.6 µM (active).

As for `O=C(O)CCCCCCCCCC[n+]1ccccc1`, the “activity change, negative = inhibition” value is -3.66% (inactive).

Turning to `COc1ccc(N2CCN(Cc3nnc(-c4ccccc4)o3)CC2)cc1`, the “activity change, negative = inhibition” value was 3.96% (inactive).

Consider `Nc1nc(Nc2ccccc2)nc(NCCO)c1[N+](=O)[O-]`, for which the “activity change, negative = inhibition” value was 0.417% (inactive).

`COc1ccccc1NC(=S)N1CCN(C(c2ccccc2)c2ccccc2)CC1`: the “activity change, negative = inhibition” value is 12.1% (inactive).

Take `COc1ccc(CCNC(=O)CCCCn2c(=O)[nH]c3ccccc3c2=O)cc1OC`: the “activity change, negative = inhibition” value was 3.97% (inactive).

Regarding `O=S(=O)(Nc1n[nH]c(C(F)(F)F)n1)c1ccccc1`, the “activity change, negative = inhibition” value is -3.67% (inactive).

On to `O=c1[nH]c(CSc2ccccc2)nc2c1oc1ccccc12`, for which the “activity change, negative = inhibition” value was -0.198% (inactive).

`Nc1ccccc1SCc1cc([N+](=O)[O-])cc2c1OCOC2`: the “activity change, negative = inhibition” value is -7.45% (inactive).

Take `O=[N+]([O-])c1cc(Cl)cc(/C=N/NC(=S)Nc2cc(S(=O)(=O)N3CCOCC3)ccc2Cl)c1O`: the Potency was 8.91 µM (active).

On to `CCN1/C(=C/c2ccc3ccc(C)cc3[n+]2CC)Sc2ccccc21`, for which the “activity change, negative = inhibition” value was -7.04% (inactive).

In the case of `NC(=O)c1ccc(NC(=O)COC(=O)c2c3c(nc4ccccc24)/C(=C\c2ccc4c(c2)OCO4)CCC3)cc1`, the Potency was 3.16 µM (active).

Turning to `O=C1CC(Sc2ncn[nH]2)C(=O)N1c1ccccc1` (stereo not given), the Potency is 2.24 µM (active).

On to `O=C(C[n+]1ccc2c(c1)nnn2-c1ccccc1)c1ccc(Cl)cc1`, for which the “activity change, negative = inhibition” value was 9.12% (inactive).

Consider `CCOC(=O)C1CCN(CCC(=O)Nc2cccc(C)c2)CC1`, for which the “activity change, negative = inhibition” value was 7.65% (inactive).

With `O=C(c1cc(COc2c(F)cccc2F)on1)N1CCSCC1`, the “activity change, negative = inhibition” value is 4.11% (inactive).

`Cc1cc(=O)[nH]c(SCC(N)=O)c1C#N`: the “activity change, negative = inhibition” value is 0.748% (inactive).

As to `Cc1nnc(SC(C(=O)c2ccccc2)c2ccccc2)[nH]c1=O` (stereo not given), the “activity change, negative = inhibition” value is -1.45% (inactive).

As to `O=C(COC(=O)c1ccc(S(=O)(=O)Nc2ccccc2)cc1)NCC1CCCO1` (stereo not given), the “activity change, negative = inhibition” value is 3.36% (inactive).

Take `N#C/C(=C\c1ccc(O)c(O)c1)C(N)=O`: the Potency was 7.08 µM (active).

Consider `COc1ccccc1OCC(=O)O/N=C(\N)c1ccccn1`, for which the “activity change, negative = inhibition” value is -4.76% (inactive).

As to `CC(=O)Nc1nc2c(s1)C(=O)NCC(C)(C)C2`, the “activity change, negative = inhibition” value is 6.1% (inactive).

On to `Cc1ccc(C)c(SCc2nc3sc(C(=O)O)c(C)c3c(=O)[nH]2)c1`, for which the “activity change, negative = inhibition” value is -5.22% (inactive).

In the case of `Cc1ccnc(Nc2nc3ccccc3s2)n1`, the “activity change, negative = inhibition” value is 1.18% (inactive).

In the case of `Cc1noc(C)c1COC(=O)COc1ccc(-c2ccccc2)cc1`, the “activity change, negative = inhibition” value was 7.05% (inactive).

As for `CC(=O)c1nnn(-c2ccc(Cl)cc2C#N)c1C`, the “activity change, negative = inhibition” value is 2% (inactive).

Take `CCOc1ccc(/C=N/NC(=O)CSc2ccccn2)cc1O`: the “activity change, negative = inhibition” value is -4.84% (inactive).

As to `CCOc1ccccc1/C=c1\sc2nc(-c3ccco3)nn2c1=O`, the “activity change, negative = inhibition” value was 4.2% (inactive).

In the case of `Cc1cccc(-n2cc(CN3CCN(C(=O)c4ncn[nH]4)CC3)c(-c3cccc(F)c3)n2)c1`, the “activity change, negative = inhibition” value was 8.66% (inactive).

For the molecule `COc1ccc2c(=O)cc(-c3ccccc3)oc2c1O`, the “activity change, negative = inhibition” value is -1.03% (inactive).

Regarding `O=C(N/N=C/c1ccc(O)c(O)c1)C1c2ccccc2Oc2ccccc21`, the Potency was 14.1 µM (active).
